These results are taken from PubChem BioAssay (Tox21).

A short description of experiment [1]: qHTS RealTime-Glo MT Cell Viability Assay in HEK293 cells - 16 hour (AID 1224872). Also: nearly all actives have a fitted effect of over 50% in size. Also: potency is read from the fitted curve at half-maximal effect. A digest of the protocol:
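Homogeneous bioluminescent viability format in HEK293 cells (600 cells/well). Following 5 h at 37 C/5% CO2, 23 nL compound was pintooled; the signal was measured repeatedly during 40 h incubation.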

The nature of experiment [2]: qHTS RealTime-Glo MT Cell Viability Assay in HepG2 cells - 8 hour (AID 1224873). Also: nearly all actives have a fitted effect of over 55% in size. A digest of the protocol: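 Real-time viability: cells seeded at 600 per well together with NanoLuc and cell-permeant prosubstrate, compounds added after 5 h incubation. Luminescence tracked at 0, 8, 16, 24, 32 and 40 h of exposure.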
Experiment [3] can be described thus: qHTS RealTime-Glo MT Cell Viability Assay in HEK293 cells - 40 hour (AID 1224874). Also: nearly all actives have a fitted effect of over 50% in size. Also: potency is read from the fitted curve at half-maximal effect. To be noted: RealTime-Glo luminescence; max response: hits give low values. A digest of the protocol:
(§1)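 Viable HEK293 cells reduce a cell-permeant prosubstrate; the product diffuses out and is consumed by NanoLuc in the medium to give light. Compounds went in after a 5 h incubation and plates were read over the treatment course.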

The nature of experiment [4]: A CellTox Green Cytotoxicity Assay to monitor cytotoxicity in HEK293 cells - 24 hour (AID 1224875). Also: nearly all actives have a fitted effect of over 45% in size. Also: potency is read from the fitted curve at half-maximal effect. The method, boiled down:
(§2)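 Fluorescence intensity, read at 0, 8, 16, 24, 32 and 40 h of compound treatment, reflected dye binding to DNA of dead HEK293 cells; compounds (23 nL, DMSO) were added 5 h after plating cells with reagent.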

Experiment [5] can be described thus: A CellTox Green Cytotoxicity Assay to monitor cytotoxicity in HepG2 cells - 16 hour (AID 1224876). Also: nearly all actives have a fitted effect of over 45% in size. A digest of the protocol: (§3)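 Using 1536-well format, dye-containing HepG2 suspension was seeded, allowed 5 h at 37 C/5% CO2, dosed by pintool with compounds, positive and negative controls, and imaged for fluorescence across 40 h.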
The nature of experiment [6]: qHTS RealTime-Glo MT Cell Viability Assay in HepG2 cells - 32 hour (AID 1224877). Also: nearly all actives have a fitted effect of over 55% in size. The method, boiled down:
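Cell number in HepG2 cultures estimated from NanoLuc luminescence generated by metabolic reduction of a prosubstrate by living cells. The homogeneous, nonlytic format allowed repeated reads at 0, 8, 16, 24, 32 and 40 h of compound exposure.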

Experiment [7] in a line: A CellTox Green Cytotoxicity Assay to monitor cytotoxicity in HepG2 cells - 24 hour (AID 1224878). Also: nearly all actives have a fitted effect of over 45% in size. A digest of the protocol: as §3
Experiment [8] in a line: A CellTox Green Cytotoxicity Assay to monitor cytotoxicity in HepG2 cells - 40 hour (AID 1224879). Also: nearly all actives have a fitted effect of over 40% in size. The method, boiled down: as §3
Experiment [9] is described as follows: qHTS RealTime-Glo MT Cell Viability Assay in HEK293 cells - 0 hour (AID 1224880). Also: top concentration of the series differs between compounds; nearly all actives have a fitted effect of over 45% in size. The method, boiled down:
as §1

The nature of experiment [10]: A CellTox Green Cytotoxicity Assay to monitor cytotoxicity in HEK293 cells - 32 hour (AID 1224881). Also: nearly all actives have a fitted effect of over 40% in size. Also: potency is read from the fitted curve at half-maximal effect. A digest of the protocol: as §2

The structures appear in SMILES notation. Inconclusive results are not listed. A number with no mark means an inactive call. Activity calls are given as the source filed them. Calls follow the shape of the dose curve; as a rule, active = well fitted curve in the direction sought with a large enough effect in the repeat runs; inconclusive = weak or mixed curves; inactive = no such curve, though single readings can be large; an effect the other way counts as inactive or inconclusive.
% is scaled to controls: 0 for no effect and ±100 for the full control effect.

`Cc1cccc(C#N)c1`: the Potency entry in [1], in experiment [2], in experiment [4], in experiment [5], in experiment [6] and in experiment [7] was “inactive” each time. Also, the Potency result in [8] and in experiment [10] was “inactive” in each case. The max response in experiment [3] was 6.99%. In addition, the call in experiment [9] was inactive.

For `N#CCNCC#N`, the Potency entry in experiment [1], in experiment [2], in experiment [4], in experiment [5], in experiment [6] and in [7] was “inactive” each time. Besides, the Potency result in [8] and in [10] was “inactive” each time. For the same molecule, the max response in experiment [3] is 3.83%. In experiment [9], the molecule was called inactive.

`CC(C)CC#N`: the Potency result in experiment [1], in [2], in experiment [4], in experiment [5], in experiment [6] and in experiment [7] was “inactive” throughout. For the same molecule, the Potency entry in [8] and in experiment [10] was “inactive” throughout. Also, the max response in experiment [3] was 8.82%. For the same molecule, the call in [9] was inactive.

Turning to `C=C(C)[C@@H]1CC=C(C=O)CC1`, the Potency entry in experiment [1], in [2], in experiment [4], in [5], in [6] and in experiment [7] was “inactive” in each case. Further, the Potency result in experiment [8] and in experiment [10] was “inactive” each time. Also, the max response in experiment [3] is -6.37%. Besides, in experiment [9], the result was inactive.

For `CC(C=O)Cc1ccc2c(c1)OCO2` (centres undefined), the Potency result in experiment [1], in experiment [2], in experiment [4], in experiment [5], in experiment [6] and in experiment [7] was “inactive” in each case. For the same molecule, the Potency entry in experiment [8] and in [10] was “inactive” in each case. In addition, the max response in experiment [3] is 0.337%. Moreover, in experiment [9], the molecule was classed as inactive.

With `CNC(=O)Oc1ccc(N(C)C)c(C)c1`, the Potency result in experiment [1], in [2], in experiment [4], in [5], in [6] and in experiment [7] was “inactive” in each case. The Potency entry in [8] and in experiment [10] was “inactive” each time. In addition, the max response in experiment [3] is -14.9%. Also, the call in experiment [9] was inactive.

Consider `Cc1ncsc1CCCl`, for which the Potency result in experiment [1], in [2], in [4], in experiment [5], in experiment [6] and in [8] was “inactive” throughout. Further, the Potency result in experiment [10] is “inactive”. The max response in [3] was 3.38%. Besides, the outcome in experiment [9] was inactive.

Take `[O]=[Cd]`: the Potency result in [1], in experiment [2], in experiment [4], in experiment [5], in [6] and in experiment [8] was “inactive” in each case. Moreover, in experiment [10], the Potency entry is “inactive”. In addition, the max response in experiment [3] is 15.5%. Besides, the molecule was classed as inactive in [9].

On to `CCS(=O)(=O)C(C)(C)S(=O)(=O)CC`, for which the Potency entry in [1], in experiment [2], in experiment [4], in experiment [5], in experiment [6] and in experiment [8] was “inactive” each time. The Potency entry in experiment [10] was “inactive”. The max response in [3] was 3.47%. For the same molecule, in experiment [9], the outcome was inactive.

As to `CC(=O)[C@H]1CC[C@H]2[C@@H]3CC[C@H]4C[C@H](O)CC[C@]4(C)[C@H]3C(=O)C[C@]12C`, the Potency result in experiment [1], in experiment [2], in experiment [4], in experiment [5], in experiment [6] and in [8] was “inactive” throughout. The Potency result in experiment [10] was “inactive”. Besides, the max response in [3] was -27.6%. Moreover, the molecule was called inactive in experiment [9].

Consider `CCC(C)(C)c1cc(-n2nc3ccccc3n2)c(O)c(C(C)(C)CC)c1`, for which the Potency is 24.9 µM (active) in experiment [1] and 22.2 µM (active) in experiment [3]. Further, the Potency entry in [2], in [4], in [5], in [6], in [7] and in [8] was “inactive” throughout. Also, the Potency result in experiment [10] is “inactive”. The result in [9] was inactive.

As for `CN(C)CCc1ccc(O)cc1`, the Potency entry in experiment [1], in experiment [2], in experiment [4], in [5], in experiment [6] and in experiment [7] was “inactive” throughout. The Potency entry in [8] and in [10] was “inactive” in each case. The max response in experiment [3] is 11.4%. Moreover, in experiment [9], the outcome was inactive.

In the case of `NC(=O)O`, the Potency entry in [1], in experiment [2], in experiment [4], in [5], in experiment [6] and in experiment [7] was “inactive” throughout. For the same molecule, the Potency result in experiment [8] and in [10] was “inactive” in each case. The max response in experiment [3] was 3.48%. Further, the result in experiment [9] was inactive.

In the case of `N#CC(O)c1ccccc1` (centres undefined), the Potency entry in [1], in [2], in [4], in experiment [5], in [6] and in experiment [7] was “inactive” throughout. Further, the Potency entry in experiment [8] and in [10] was “inactive” throughout. Further, the max response in experiment [3] was 19.9%. Also, in experiment [9], the outcome was inactive.

In the case of `C=CC1CC=CCC1` (centres undefined), the Potency entry in experiment [1], in [2], in experiment [4], in experiment [5], in experiment [6] and in experiment [8] was “inactive” throughout. The Potency entry in experiment [10] was “inactive”. Further, the max response in experiment [3] is 3.23%. Moreover, the outcome in experiment [9] was inactive.

With `CCCSP(=S)(OCC)Oc1ccc(Cl)cc1Cl` (centres undefined), the Potency entry in [1], in [2], in [4], in experiment [5], in experiment [6] and in [7] was “inactive” throughout. In addition, the Potency entry in experiment [8] and in [10] was “inactive” in each case. Further, in experiment [3], the max response was 1.03%. Besides, the molecule was called inactive in [9].

With `O=[N+]([O-])c1cc(Cl)c(Cl)c(Cl)c1`, the Potency entry in [1], in [2], in [5], in experiment [6] and in [8] was “inactive” throughout. In experiment [3], the max response was 5.08%. The Potency in [4] and in [10] was 21.7 µM (active) each time. In addition, the molecule was called inactive in [9].

Regarding `CCC(=O)C(CCN(C)C)(c1ccccc1)c1ccccc1`, the Potency entry in [1], in experiment [2], in experiment [4], in [5], in experiment [6] and in [8] was “inactive” throughout. For the same molecule, the Potency result in experiment [10] is “inactive”. For the same molecule, the max response in [3] is -20.5%. Further, the call in experiment [9] was inactive.

On to `Cc1cc(C)c(C(=O)P(=O)(C(=O)c2c(C)cc(C)cc2C)c2ccccc2)c(C)c1`, for which the Potency result in experiment [1], in experiment [2], in experiment [4], in [5], in [6] and in experiment [7] was “inactive” each time. Moreover, the Potency entry in [8] and in experiment [10] was “inactive” each time. The max response in experiment [3] was -8.76%. In addition, the call in experiment [9] was inactive.

On to `COc1cc(OC)nc(Sc2cccc(Cl)c2C(=O)O)n1`, for which the Potency result in experiment [1], in experiment [2], in experiment [4], in [5], in experiment [6] and in experiment [8] was “inactive” in each case. The Potency result in experiment [10] was “inactive”. For the same molecule, the max response in experiment [3] is 16.2%. Moreover, the result in experiment [9] was inactive.

For the molecule `ClCCOCOCCCl`, the Potency result in experiment [1], in [2], in experiment [4], in experiment [5], in experiment [6] and in experiment [8] was “inactive” each time. In experiment [10], the Potency result is “inactive”. For the same molecule, in experiment [3], the max response is -5.52%. Besides, the molecule was classed as inactive in experiment [9].

`O=C(Oc1ccc(Br)cc1)N1CCN2CCC1CC2`: the Potency result in [1], in experiment [2], in experiment [4], in [5], in experiment [6] and in experiment [8] was “inactive” throughout. For the same molecule, the Potency result in experiment [10] was “inactive”. Moreover, the max response in experiment [3] was -0.781%. The call in experiment [9] was inactive.

`COC(=O)C(c1ccccc1)C1CCCCN1` (centres undefined): the Potency result in experiment [1], in experiment [2], in experiment [4], in experiment [5], in experiment [6] and in [7] was “inactive” each time. Besides, the Potency result in experiment [8] and in experiment [10] was “inactive” throughout. Besides, the max response in experiment [3] is 2.03%. For the same molecule, in experiment [9], the result was inactive.

`Cc1cc(C)nc(Nc2ccccc2)n1`: the Potency result in [1], in experiment [2], in [4], in [5], in [6] and in experiment [8] was “inactive” throughout. In experiment [10], the Potency result is “inactive”. Also, in experiment [3], the max response was -2.72%. The molecule was classed as inactive in [9].

With `CC1CN1P(=O)(N1CC1C)N1CC1C` (centres undefined), the Potency result in experiment [1], in experiment [2], in experiment [4], in experiment [5], in experiment [6] and in experiment [7] was “inactive” throughout. Further, the Potency entry in experiment [8] and in experiment [10] was “inactive” throughout. In addition, the max response in [3] is 6.96%. In experiment [9], the molecule was classed as inactive.
